In all, about 39,000 compounds went through this assay and about 3,300 (8.5%) were called active. This excerpt belongs to a sample that is enriched for actives.

For this test, the system named is HepG2. Kind of test: cytotoxicity call (relative viability < 0.9). Conditions: 10 µM.
Consider `C[C@H](CO)N1C[C@H](C)[C@@H](CN(C)Cc2ccc(Cl)c(Cl)c2)OCCCC[C@H](C)Oc2ccc(NC(=O)NC3CCCCC3)cc2C1=O`, for which the cytotoxicity call was “active”.
Next, `C[C@@H]1CN([C@H](C)CO)C(=O)Cc2cc(NS(=O)(=O)c3ccc(F)cc3)ccc2O[C@H]1CN(C)Cc1ccncc1`: “inactive”; `C[C@@H]1CCCCO[C@H](CN(C)C(=O)c2ccccc2)[C@@H](C)CN([C@H](C)CO)C(=O)c2cc(NC(=O)c3ccccc3)ccc2O1`: “inactive”; `O=C1c2ccccc2[C@@]2(Cc3ccccc3N(Cc3ccccc3)C2=O)[C@H](c2ccc(CO)cc2)N1Cc1ccccc1C(F)(F)F`: “inactive”.
With `C[C@H](CO)N1C[C@H](C)[C@H](CN(C)Cc2ccncc2)Oc2ccc(NS(=O)(=O)c3cn(C)cn3)cc2CC1=O`, the cytotoxicity call was “inactive”.
Next, `C[C@@H]1CCCCO[C@@H](CN(C)Cc2ccc3c(c2)OCO3)[C@@H](C)CN([C@@H](C)CO)C(=O)c2cc(NC(=O)Nc3ccc(C(F)(F)F)cc3)ccc2O1`: “active”; `C[C@H](NC(=O)C[C@@H]1C[C@H]2c3cc(NC(=O)Nc4ccc(C(F)(F)F)cc4)ccc3O[C@H]2[C@@H](CO)O1)c1ccccc1`: “inactive”.
Next, `C[C@@H]1CN([C@@H](C)CO)C(=O)Cc2cc(NC(=O)C3CC3)ccc2O[C@H]1CN(C)C(=O)NC1CCCCC1`: “inactive”.
Turning to `C=CCN([C@@H](Cc1ccccc1)[C@@H](O)c1cn(CCCNC(=O)C(=O)NC)nn1)S(=O)(=O)c1ccccc1[N+](=O)[O-]`, the cytotoxicity call was “inactive”.
As for `COC12C(COC(N)=O)C3=C(C(=O)C(C)=C(N)C3=O)N1CC1NC12` (stereo not drawn), the cytotoxicity call is “active”.
`COc1ccc2c3c([nH]c2c1)[C@@H](CO)N(Cc1ccncc1)C[C@]13CCN(CC1)Cc1ccc(cc1)-c1ccccn1`: the cytotoxicity call is “inactive”.
Next, `Cc1ccc(S[C@]2(C(=O)NC3CC3)CC(=O)N(C3Cc4ccccc4C3)[C@@H]2c2ccc(CO)cc2I)cc1`: “inactive”; `C[C@@H]1CN([C@H](C)CO)C(=O)c2cc(NC(=O)Nc3ccc(C(F)(F)F)cc3)ccc2O[C@@H](C)CCCCO[C@H]1CN(C)C(=O)c1ccccc1`: “inactive”; `COCC(=O)Nc1ccc2c(c1)OC[C@@H](C)N(C(=O)CN1CCOCC1)C[C@@H](C)[C@H](OC)CN(C)C2=O`: “inactive”.
Next, `Cc1noc(C)c1S(=O)(=O)Nc1cccc2c1O[C@H](CN(C)Cc1ccc(C(=O)O)cc1)[C@H](C)CN([C@H](C)CO)C2=O`: “active”.
Next, `C[C@@H]1CN([C@@H](C)CO)S(=O)(=O)c2ccc(-c3cncnc3)cc2O[C@H]1CN(C)C(=O)NC1CCCC1`: “inactive”.
For the compound `COc1ccc(S(=O)(=O)N(C)C[C@@H]2Oc3c(NC(=O)C4CC4)cccc3C(=O)N([C@H](C)CO)C[C@H]2C)cc1`, the cytotoxicity call is “inactive”.
Next, `Cc1cc(C(=O)Nc2cccc3c2O[C@@H](CN(C)S(=O)(=O)c2cccs2)[C@@H](C)CN([C@H](C)CO)C3=O)n(C)n1`: “inactive”.
Take `C[C@H](CO)N1C[C@H](C)[C@@H](CN(C)Cc2ccc(Oc3ccccc3)cc2)Oc2ccc(NC(=O)C3CCCCC3)cc2CC1=O`: the cytotoxicity call is “inactive”.
For the compound `COc1ccc(C#Cc2ccc3c(c2)O[C@H](CN(C)C(C)=O)[C@H](C)CN([C@H](C)CO)S3(=O)=O)cc1`, the cytotoxicity call was “inactive”.
`O=C(Cc1ccccn1)NCC[C@@H]1CC[C@H](NC(=O)CN2CCOCC2)[C@@H](CO)O1`: the cytotoxicity call was “inactive”.
As for `COc1cc2c(cc1OC)CN(C(=O)[C@@H]1[C@H]3C(=O)O[C@H](c4ccccc4)[C@H](c4ccccc4)N3[C@H](c3ccc(O)cc3)[C@@]13C(=O)Nc1ccc(C#CC4(O)CCCCCC4)cc13)CC2`, the cytotoxicity call is “inactive”.
For `NC1(Cc2ccc(Cl)cc2)CCN(c2ncnc3[nH]ccc23)CC1`, the cytotoxicity call was “active”.
Next, `C[C@H]1CN([C@@H](C)CO)C(=O)CCCn2nncc2CO[C@@H]1CN(C)C(=O)C1CC1`: “inactive”.
In the case of `COc1ccc(CNC(=O)C[C@H]2C[C@@H]3c4cc(NS(=O)(=O)c5ccc(F)cc5)ccc4O[C@@H]3[C@H](CO)O2)cc1` it was “inactive”; in that of `C[C@H]1CN([C@@H](C)CO)C(=O)c2cc(NS(C)(=O)=O)ccc2O[C@H]1CN(C)S(=O)(=O)c1ccc(Cl)cc1`, “inactive”; in that of `COCC#Cc1cnc2c(c1)C(=O)N([C@H](C)CO)C[C@@H](C)[C@@H](CN(C)S(=O)(=O)c1ccccc1)O2`, “inactive”.
Regarding `ON/C=N\c1nonc1-c1cccnc1`, the cytotoxicity call was “inactive”.
In the case of `Cc1cc(C)c(NC(=O)[C@@H](N)Cc2ccccc2)c(Cl)c1`, the cytotoxicity call was “active”.
Next, `C[C@@H]1CN([C@H](C)CO)C(=O)c2cccc(NS(=O)(=O)c3cccs3)c2O[C@H]1CN(C)Cc1ccc(-c2ccccc2)cc1`: “inactive”; `COc1cccc(NC(=O)N(C)C[C@H]2Oc3cc(C#CC4(O)CCCC4)ccc3S(=O)(=O)N([C@@H](C)CO)C[C@H]2C)c1`: “inactive”.
Next, `C[C@H]1CN([C@@H](C)CO)C(=O)Cc2cc(N(C)C)ccc2O[C@@H]1CN(C)S(=O)(=O)c1ccc(Cl)cc1`: “inactive”; `C[C@@H]1CN([C@@H](C)CO)C(=O)Cc2cc(NC(=O)C3CCCCC3)ccc2O[C@@H]1CN(C)S(C)(=O)=O`: “inactive”; `C[C@@H](NC(=O)c1ccccc1)C(=O)NN`: “inactive”.
For `CCOC(=O)c1c(CN2CCN(CCOCCO)CC2)n(-c2ccccc2)c2cc(Br)c(O)cc12`, the cytotoxicity call was “active”.
Take `COc1ccc2c3c([nH]c2c1)[C@H](CO)N(C[C@]13CCN(CC1)C(=O)Nc1ccccc1)C(=O)Nc1ccc(cc1)F`: the cytotoxicity call is “active”.
Turning to `COc1ccc(NC(=O)Nc2cccc3c2O[C@@H](CN(C)Cc2ccc(C(F)(F)F)cc2)[C@@H](C)CN([C@@H](C)CO)C3=O)cc1`, the cytotoxicity call was “inactive”.
In the case of `C[C@H](CO)N1C[C@H](C)[C@H](CN(C)Cc2ccc(-c3ccccc3)cc2)Oc2c(NC(=O)c3ccncc3)cccc2C1=O`, the cytotoxicity call was “inactive”.
Next, `O=P(O)(O)CN1CCN(CP(=O)(O)O)CCN(CP(=O)(O)O)CCN(CP(=O)(O)O)CC1`: “inactive”.
Next, `CC(C)NC(=O)N[C@H]1C=C[C@@H](CC(=O)NCCCN(C)C)O[C@@H]1CO`: “inactive”.
Next, `O=C(O)CCCCCCCCCCCC[C@@H]1C=CCC1`: “inactive”.
`C[C@H]1CN([C@@H](C)CO)C(=O)c2cc(NS(=O)(=O)c3ccc(Cl)cc3)ccc2O[C@@H]1CN(C)C(=O)Nc1ccc(C(F)(F)F)cc1`: the cytotoxicity call is “inactive”.
Next, `C[C@@H]1CN([C@@H](C)CO)C(=O)c2cc(NS(=O)(=O)c3ccc(F)cc3)ccc2O[C@@H](C)CCCCO[C@@H]1CN(C)C(=O)Nc1cccc2ccccc12`: “inactive”; `C[C@H]1CN([C@@H](C)CO)C(=O)Cc2cc(NC(=O)Nc3cccc4ccccc34)ccc2O[C@@H]1CN(C)Cc1ccc(C(F)(F)F)cc1`: “inactive”; `O=C(O)CN(CCc1ccccc1)CC(=O)O`: “inactive”.
Next, `O=c1[nH]c(=O)n(C2CC(O)C(CO)O2)cc1F` (stereo not drawn): “active”.
Next, `N[C@H]1CCC[C@@H]1Cc1ccc(F)cc1`: “inactive”; `O=C(C[C@H]1C[C@H]2c3cc(NS(=O)(=O)c4ccc(F)cc4)ccc3O[C@H]2[C@H](CO)O1)NCc1ccc(Oc2ccccc2)cc1`: “active”; `Cc1noc(C)c1NC(=O)Nc1ccc2c(c1)CC(=O)N([C@@H](C)CO)C[C@H](C)[C@H](CN(C)Cc1ccc(-c3ccccc3)cc1)O2`: “inactive”.
With `C[C@@H]1CN([C@@H](C)CO)C(=O)c2cc(NC(=O)CCN3CCOCC3)ccc2O[C@@H]1CN(C)S(=O)(=O)c1ccccc1`, the cytotoxicity call was “inactive”.
Next, `Cc1ccc2ncccc2c1`: “inactive”; `C[C@H]1CN([C@@H](C)CO)C(=O)c2cc(NC(=O)CCCN(C)C)ccc2O[C@@H]1CN(C)S(=O)(=O)c1cn(C)cn1`: “inactive”.
As for `C[C@@H]1CN([C@@H](C)CO)C(=O)c2cccc(NS(C)(=O)=O)c2O[C@@H]1CN(C)S(=O)(=O)c1ccc(Cl)cc1`, the cytotoxicity call is “inactive”.
With `CCc1nc2ccccc2nc1CC`, the cytotoxicity call was “inactive”.
As for `C[C@H](CO)N1C[C@H](C)[C@@H](CN(C)Cc2ccc(-c3ccccc3)cc2)Oc2c(NC(=O)CCCCCC(=O)Nc3ccccc3N)cccc2C1=O`, the cytotoxicity call was “active”.
In the case of `C[C@@H]1CCCCO[C@H](CN(C)Cc2ccc(C(F)(F)F)cc2)[C@H](C)CN([C@@H](C)CO)C(=O)c2cc(NC(=O)c3ccccc3)ccc2O1`, the cytotoxicity call is “active”.
Next, `CCc1nc2ccc(C(=O)Nc3cc(-c4ccccc4)ccc3OC)cn2c1N(C)CCCc1ccccc1`: “inactive”; `CC(C)NC(=O)Nc1ccc2c(c1)C(=O)N([C@@H](C)CO)C[C@@H](C)[C@H](CN(C)Cc1ccc(Oc3ccccc3)cc1)O2`: “inactive”; `CNc1nc(SCC(N)=O)nc(N2CCOCC2)n1`: “active”.
Turning to `CC(C)(C)Oc1ccc(O)cc1`, the cytotoxicity call is “inactive”.
In the case of `O=C(C[C@@H]1CC[C@@H](NC(=O)Cc2ccccn2)[C@@H](CO)O1)NCCCN1CCOCC1` it was “inactive”; in that of `CNC(=O)C[C@H]1CC[C@H]2[C@@H](COC[C@@H](O)CN2C(=O)c2ccc3c(c2)OCO3)O1`, “inactive”; in that of `COc1ccc(CNC(=O)C[C@H]2C[C@H]3c4cc(NC(=O)NC5CCCC5)ccc4O[C@H]3[C@H](CO)O2)cc1`, “inactive”.
